The source made the active and inactive calls.
assay: basal HepG2 mitochondrial membrane potential changes, profiling panel, cell-based, JC-1 fluorescence, 24 h, 100 nL compound (AID 1167); conditions: higher = more signal
Also: test concentration not given here.

Row | Compound | z-score
1 | CCOC(=O)C1=C[C@@H](CC)N(S(=O)(=O)c2ccc(C)cc2)[C@H]1c1ccccc1 | -0.378
2 | COC(=O)[C@@]1(Cc2ccccc2)[C@H]2c3cc(C(=O)N(C)C)n(Cc4c(-c5ccccc5)noc4C)c3C[C@H]2CN1C(=O)c1ccccc1 | 2.14
3 | COCCOC(=O)N1C(=O)[C@@]2(c3cc(C#CCNC(N)=O)ccc31)[C@H](c1ccccc1OCCO)N1[C@H](c3ccccc3)[C@H](c3ccccc3)OC(=O)[C@H]1[C@@H]2C(N)=O | -1.83
4 | CC(C)N1C(=O)[C@@]2(c3ccc([N+](=O)[O-])cc3)CC(=O)N(CC34CC5CC(CC(C5)C3)C4)[C@@H]2c2ccc(CO)cc21 | 0.396
5 | CC(=O)NCCCC[C@@H]1NC(=O)[C@@H]2C[C@H](C(=O)NCCCCN(C)C)[C@H](c3ccc(O)cc3)N2C1=O | 0.709
6 | Cc1ccccc1C(O)C1C=CC2C(=O)N(C)C(=O)C2N1N1CCCCC1 (centres undefined) | -1.64
7 | CCOC(=O)C[C@H]1[C@H](OC(=O)c2ccc(C(=O)c3ccccc3)cc2)[C@@H](NC(=O)C2CCCCC2)c2cc(OCCCO)ccc2N1C(=O)c1ccccc1 | 1.4
8 | COc1ccc([Si](C)(C)[C@@H]2[C@@H](CC(=O)N3CCC[C@H]3CO)O[C@]3(C(=O)N(C)c4c(Br)cc(C)cc43)[C@H]2C)cc1 | 1.02
9 | COC(=O)[C@@]1(Cc2ccc(F)cc2)[C@H]2c3cc(C(=O)N4CCCC4)n(Cc4cccc5ccccc45)c3C[C@H]2CN1C(=O)c1ccccc1 | 3.8
10 | C=CC(COC(C)=O)NS(=O)(=O)c1ccc(Br)cc1 (centres undefined) | -0.642
11 | CC(C)(C)OC(=O)CC[C@@]1(C(=O)O)N=C(c2ccc(OCCCO)cc2)O[C@@H]1c1ccccc1N=[N+]=[N-] | -2.88
12 | CCOC(=O)C1=CCC(c2ccc(C#N)cc2)N(S(=O)(=O)c2ccc(C)cc2)C1 (centres undefined) | -0.259
13 | O=C1OCCC=C[C@H]2OC34C=CCN(Cc5ccccc5)C(=O)[C@H]3N(CCCO)C(=O)[C@@H]4C12 (some centres undefined) | 0.161
14 | O=C1OCC=C[C@H]2OC34C=CCN(c5ccc(Cl)cc5)C(=O)[C@H]3N(CCCCCCO)C(=O)[C@@H]4[C@@H]12 (some centres undefined) | 0.715
15 | COC(=O)C(CC#Cc1ccc2c(c1)[C@]1(C(=O)N2)[C@H](c2ccc(OCCO)cc2)N2[C@H](c3ccccc3)[C@H](c3ccccc3)OC(=O)[C@H]2[C@@H]1C(=O)NC[C@H](O)c1ccccc1)C(=O)OC | -1.13
16 | CCOC(=O)C1=CC[C@@H](c2ccccc2Cl)N(S(=O)(=O)c2ccc(C)cc2)C1 | 4.34
17 | O=C1O[C@H](c2ccccc2)[C@H](c2ccccc2)N2[C@H]1[C@@H](C(=O)O)[C@]1(C(=O)Nc3ccc(C#CC4=CCCCC4)cc31)[C@H]2c1ccc(OCCO)cc1 | -4.3
18 | N#Cc1ccc(NN2C(C(O)c3ccc([N+](=O)[O-])cc3)C=CC3C(=O)N(c4ccccc4)C(=O)C32)cc1 (centres undefined) | -1.91
19 | C=C(CCCC)/C(=C/C[C@H](OC(C)=O)c1ccc(CO)o1)c1cnc2ccccc2c1 | -1.04
20 | O=C1OCCC=C[C@H]2OC34C=CCN(Cc5ccccc5)C(=O)[C@H]3N(CCCCCCO)C(=O)[C@@H]4C12 (some centres undefined) | 0.445
21 | C[C@]1(C(=O)NCc2ccccc2)c2ccccc2C(=O)N(Cc2ccc(OC(F)(F)F)cc2)[C@H]1c1ccc(CO)cc1 | 3.56
22 | CC(C)NC(=O)[C@@]1(Cc2ccccc2I)c2ccccc2C(=O)N(Cc2ccccc2)[C@H]1c1ccc(CO)cc1 | 0.798
23 | O=C1N(CCS(=O)(=O)c2ccccc2)c2ccccc2C[C@@]12COC(c1ccc(OCCCO)cc1)=N2 | -2.09
24 | CC1CC/C=C\[C@H]2OC34C=CCN(Cc5ccccc5)C(=O)[C@H]3N(CCCCCO)C(=O)[C@@H]4C2C(=O)O1 (some centres undefined) | 0.647

assay: basal 3T3-L1 adipocyte mitochondrial potential changes, profiling panel, cell-based, JC-1 fluorescence, 3T3-L1 adipocytes, 24 h, 100 nL compound (AID 1168); conditions: JC-1 mitochondrial fluorescence, higher = more signal, called active from +8 up or from −8 down

Row | Compound | z-score
25 | COCCOC(=O)N1C(=O)[C@@]2(c3cc(C#CCNC(N)=O)ccc31)[C@H](C(=O)N1CCc3cc(OC)c(OC)cc3C1)[C@H]1C(=O)O[C@H](c3ccccc3)[C@H](c3ccccc3)N1[C@@H]2c1ccc(OCCO)cc1 | 1.66 (inactive)
26 | CCOC(=O)C1=CC[C@@H](c2ccccc2)N(S(=O)(=O)c2ccc(C)cc2)[C@H]1C(=O)OCC | 0.252 (inactive)
27 | O=C(CS)NCCCCCCNC(=O)[C@@H]1C[C@@H]2C(=O)N3CCC[C@H]3C(=O)N2[C@@H]1c1ccc(O)cc1 | -0.124 (inactive)
28 | CCOC(=O)C1=CCC(c2ccc([N+](=O)[O-])cc2)N(S(=O)(=O)c2ccc(C)cc2)C1 (centres undefined) | -0.769 (inactive)
29 | COCCOC(=O)N1C(=O)[C@@]2(c3cc(C#CCNC(N)=O)ccc31)[C@H](c1ccc(O)cc1)N1[C@H](c3ccccc3)[C@H](c3ccccc3)OC(=O)[C@H]1[C@@H]2C(=O)Nc1nc2ccccc2s1 | 1.56 (inactive)
30 | O=c1cccc(CCc2ccccc2)o1 | -0.352 (inactive)
31 | O=C1N(CCS(=O)(=O)c2ccccc2)Cc2ccccc2[C@H]2OC(c3ccc(OCCCO)cc3)=N[C@@]12CCS(=O)(=O)c1ccccc1 | 0.557 (inactive)
32 | CN(C)C(=O)[C@@]1(CCC(=O)OC(C)(C)C)N=C(c2ccc(OCCCO)cc2)O[C@H]1c1ccccc1 | -0.58 (inactive)
33 | O=C1C2C=CC(C(O)c3ccc(-c4ccccc4)s3)N(n3cnnc3)C2C(=O)N1Cc1ccccc1 (centres undefined) | -0.878 (inactive)
34 | CC(C)C(O)C1C=CC2C(=O)N(c3ccccc3)C(=O)C2N1Nc1ccc(C#N)cc1 (centres undefined) | -1.47 (inactive)
35 | COC(=O)c1ccc(C(O)C2C=CC3C(=O)N(C)C(=O)C3N2NC(=O)OC(C)(C)C)o1 (centres undefined) | -0.429 (inactive)
36 | CCOC(=O)C1=C[C@@H](CC)N(S(=O)(=O)c2ccc(C)cc2)[C@H]1c1ccccc1 | -1.31 (inactive)
37 | COC(=O)[C@@]1(Cc2ccccc2)[C@H]2c3cc(C(=O)N(C)C)n(Cc4c(-c5ccccc5)noc4C)c3C[C@H]2CN1C(=O)c1ccccc1 | -1.05 (inactive)
38 | COCCOC(=O)N1C(=O)[C@@]2(c3cc(C#CCNC(N)=O)ccc31)[C@H](c1ccccc1OCCO)N1[C@H](c3ccccc3)[C@H](c3ccccc3)OC(=O)[C@H]1[C@@H]2C(N)=O | 0.369 (inactive)
39 | CC(C)N1C(=O)[C@@]2(c3ccc([N+](=O)[O-])cc3)CC(=O)N(CC34CC5CC(CC(C5)C3)C4)[C@@H]2c2ccc(CO)cc21 | 0.888 (inactive)
40 | CC(=O)NCCCC[C@@H]1NC(=O)[C@@H]2C[C@H](C(=O)NCCCCN(C)C)[C@H](c3ccc(O)cc3)N2C1=O | 1.05 (inactive)
41 | Cc1ccccc1C(O)C1C=CC2C(=O)N(C)C(=O)C2N1N1CCCCC1 (centres undefined) | -1.01 (inactive)
42 | CCOC(=O)C[C@H]1[C@H](OC(=O)c2ccc(C(=O)c3ccccc3)cc2)[C@@H](NC(=O)C2CCCCC2)c2cc(OCCCO)ccc2N1C(=O)c1ccccc1 | -0.355 (inactive)

Row | Compound | z-score
43 | COc1ccc([Si](C)(C)[C@@H]2[C@@H](CC(=O)N3CCC[C@H]3CO)O[C@]3(C(=O)N(C)c4c(Br)cc(C)cc43)[C@H]2C)cc1 | 0.0349 (inactive)
44 | COC(=O)[C@@]1(Cc2ccc(F)cc2)[C@H]2c3cc(C(=O)N4CCCC4)n(Cc4cccc5ccccc45)c3C[C@H]2CN1C(=O)c1ccccc1 | -1.48 (inactive)
45 | C=CC(COC(C)=O)NS(=O)(=O)c1ccc(Br)cc1 (centres undefined) | -0.869 (inactive)
46 | CC(C)(C)OC(=O)CC[C@@]1(C(=O)O)N=C(c2ccc(OCCCO)cc2)O[C@@H]1c1ccccc1N=[N+]=[N-] | -1.08 (inactive)
47 | CCOC(=O)C1=CCC(c2ccc(C#N)cc2)N(S(=O)(=O)c2ccc(C)cc2)C1 (centres undefined) | 0.345 (inactive)
48 | O=C1OCCC=C[C@H]2OC34C=CCN(Cc5ccccc5)C(=O)[C@H]3N(CCCO)C(=O)[C@@H]4C12 (some centres undefined) | -0.282 (inactive)
49 | O=C1OCC=C[C@H]2OC34C=CCN(c5ccc(Cl)cc5)C(=O)[C@H]3N(CCCCCCO)C(=O)[C@@H]4[C@@H]12 (some centres undefined) | 0.26 (inactive)
50 | COC(=O)C(CC#Cc1ccc2c(c1)[C@]1(C(=O)N2)[C@H](c2ccc(OCCO)cc2)N2[C@H](c3ccccc3)[C@H](c3ccccc3)OC(=O)[C@H]2[C@@H]1C(=O)NC[C@H](O)c1ccccc1)C(=O)OC | 0.833 (inactive)
51 | CCOC(=O)C1=CC[C@@H](c2ccccc2Cl)N(S(=O)(=O)c2ccc(C)cc2)C1 | -0.0958 (inactive)
52 | O=C1O[C@H](c2ccccc2)[C@H](c2ccccc2)N2[C@H]1[C@@H](C(=O)O)[C@]1(C(=O)Nc3ccc(C#CC4=CCCCC4)cc31)[C@H]2c1ccc(OCCO)cc1 | -3.28 (inactive)
53 | N#Cc1ccc(NN2C(C(O)c3ccc([N+](=O)[O-])cc3)C=CC3C(=O)N(c4ccccc4)C(=O)C32)cc1 (centres undefined) | -0.703 (inactive)
54 | C=C(CCCC)/C(=C/C[C@H](OC(C)=O)c1ccc(CO)o1)c1cnc2ccccc2c1 | -0.779 (inactive)
55 | O=C1OCCC=C[C@H]2OC34C=CCN(Cc5ccccc5)C(=O)[C@H]3N(CCCCCCO)C(=O)[C@@H]4C12 (some centres undefined) | 0.903 (inactive)
56 | C[C@]1(C(=O)NCc2ccccc2)c2ccccc2C(=O)N(Cc2ccc(OC(F)(F)F)cc2)[C@H]1c1ccc(CO)cc1 | 0.777 (inactive)
57 | CC(C)NC(=O)[C@@]1(Cc2ccccc2I)c2ccccc2C(=O)N(Cc2ccccc2)[C@H]1c1ccc(CO)cc1 | -1.19 (inactive)
58 | O=C1N(CCS(=O)(=O)c2ccccc2)c2ccccc2C[C@@]12COC(c1ccc(OCCCO)cc1)=N2 | 0.7 (inactive)
59 | CC1CC/C=C\[C@H]2OC34C=CCN(Cc5ccccc5)C(=O)[C@H]3N(CCCCCO)C(=O)[C@@H]4C2C(=O)O1 (some centres undefined) | -0.478 (inactive)

From PubChem BioAssay
